Test [1] concerns Human papillomavirus type 1a protein E7 (residues 44-93). Briefly: HPV1a E7 fragment binders on microarrays, primary screen, biochemical, small-molecule microarray, residues 44-93, 635 nm fluorescence (AID 1108).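 Also: E7 fragment applied at 1 µg/mL in TBST for 1 h at 4 C; score combines spot fluorescence with its signal to noise ratio.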 Conditions: small-molecule microarray binding, fluorescence 635 nm; higher = more signal.
A short description of test [2]: modulators of HCV replicon luciferase signal, primary screen, HCV replication inhibitor project, Huh7 cells, luciferase reporter (AID 1109).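 Also: huh7 hepatoma cells harbouring a luciferase neomycin HCV replicon reporter; luciferase luminescence as measure of HCV replicon replication; test concentration not given here.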 The settings on record: 48 h, higher = more signal.
The target of test [3] is Left-right determination factor 2 (Homo sapiens) (UniProt O00292). Briefly: LEFTY2 binders on small-molecule microarrays, primary screen, biochemical, small-molecule microarray, 635 nm fluorescence scan (AID 1110). The settings on record: LEFTY2 binding, higher = more signal.
Test [4] deals with Calmodulin-1 (Homo sapiens) (UniProt P0DP23). As to the kind of experiment: CALM1 binders on microarrays, EGTA buffer, profiling panel, biochemical, small-molecule microarray, Cy5-labelled CALM1 (AID 1111).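 Also: labelled calmodulin applied in Tris saline Tween buffer holding calcium plus EGTA and DTT.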 Conditions: Cy5-CALM1 binding fluorescence, higher = more signal.
Test [5] shares this target. Briefly: calcium-bound CALM1 binders on microarrays, profiling panel, artefact control for SMM control-protein annotation, biochemical, small-molecule microarray, Cy5-labelled CALM1, plus calcium (AID 1112).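 Also: score merges spot fluorescence with signal to noise from triplicate slides.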 The settings on record: Cy5-CALM1 binding fluorescence, higher = more signal.
A short description of test [6]: small-molecule microarray binders of probe aWnt5a, primary screen, biochemical, biotinylated probe, 635/667 nm fluorescence (AID 1113).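 Also: score merges 667 nm fluorescence intensity with signal-to-noise per printed feature.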 Conditions: higher = more signal.
The nature of test [7]: small-molecule microarray binders of probe aShh, primary screen, biochemical, biotinylated probe, 635/667 nm fluorescence (AID 1114).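 Also: probe is biotin-labelled aShh protein from a stem cell growth factor screen; measures binding of labelled protein to compounds printed on the slide; score merges feature fluorescence at 667 nm with signal-to-noise.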 Conditions: higher = more signal.
Test [8] is described as follows: small-molecule microarray binders of probe aNog, primary screen, biochemical, biotinylated probe, 635/667 nm fluorescence (AID 1115).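 Also: probe is biotinylated aNog protein used at 0.15 µg/mL for 1 h at 4 C; z-score combines 667 nm fluorescence of each spot with its signal to noise.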 The settings on record: higher = more signal.
Test [9] addresses Torsin-1A-interacting protein 1 (Homo sapiens) (UniProt Q5JTV8). As to the kind of experiment: LAP1 binders from COS7 cell lysate, primary screen, small-molecule microarray, 635/667 nm fluorescence (AID 1116). Conditions: COS7-hLAP1 lysate binding, 635 nm fluorescence, higher = more signal.
Test [10] deals with Alpha-bungarotoxin (Bungarus multicinctus) (UniProt P60615). As to the kind of experiment: alpha-bungarotoxin binders on microarray, profiling panel, artefact control for SMM control protein annotation, biochemical, small-molecule microarray, Alexa647 label, 635/667 nm fluorescence (AID 1117). Conditions: alpha-BTX-A647 binding fluorescence, higher = more signal.
The target of a further test is Albumin (Bos taurus) (UniProt P02769). As to the kind of experiment: bovine serum albumin binders on microarray, profiling panel, artefact control for SMM control protein annotation, biochemical, small-molecule microarray, Alexa647 label, 635/667 nm fluorescence (AID 1118).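 Also: score merges 667 nm emission intensity and signal-to-noise per printed compound spot.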 Conditions: BSA-A647 binding, fluorescence 635 nm, higher = more signal.
Test [11] in a line: small-molecule microarray binders of probe aXIP, primary screen, biochemical, NeuroSMM set, 635/667 nm fluorescence (AID 1119).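 Also: probe is the protein aXip251-270 applied at 1 µg/mL to compound-printed slides; binding of probe to printed compounds measured as 667 nm fluorescence plus signal to noise.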 Conditions: higher = more signal, called active from +8 up or from −8 down.
The nature of test [12]: small-molecule binders of probe aNOTCH3, primary screen, biochemical, small-molecule microarray, 635/667 nm fluorescence (AID 1120).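 Also: probe is a biotin-tagged antibody raised against NOTCH3 rather than NOTCH3 protein; score merges spot fluorescence near 667 nm with spot signal to noise.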 Conditions: higher = more signal.
A short description of test [13]: small-molecule binders of probe aNOTCH2, primary screen, biochemical, small-molecule microarray, 635/667 nm fluorescence (AID 1121).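 Also: score merges feature fluorescence read at 667 nm with its signal to noise.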 Conditions: higher = more signal.
Test [14] has as its target Carbonic anhydrase 2 (Homo sapiens) (UniProt P00918). Briefly: CAII small-molecule binders, profiling panel, biochemical, small-molecule microarray, Alexa647-labelled CAII (AID 1122). The settings on record: CAII-A647 binding fluorescence, higher = more signal.
The nature of test [15]: COS7 lysate on small-molecule microarray, probe aHis, 635 nm (AID 1123).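 Also: z-score combines 667nm fluorescence intensity with signal-to-noise per printed compound spot.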 The settings on record: COS7 cell lysate, fluorescence, higher = more signal.
Test [16] can be described thus: compound binding in COS7 lysate, probe aLAP1, primary screen, cell lysate, small-molecule microarray (AID 1124).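 Also: lysate comes from COS7 cells expressing LAP1 and is applied at 0.3 µg/mL; score merges spot fluorescence near 667 nm with signal-to-noise over triplicate slides.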 The settings on record: probe aLAP1, fluorescence, higher = more signal.
Another test concerns Sam68 (KHDRBS1). As to the kind of experiment: Sam68 small-molecule binders, primary screen, biochemical, small-molecule microarray, 635 nm fluorescence (AID 1125).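 Also: score merges 667 nm channel intensity with signal to noise over triplicate slides.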 Conditions: small-molecule microarray binding, higher = more signal.
In test [17] the test system is Chordin-like protein 2 (CHRDL2). As to the kind of experiment: CHRDL2 small-molecule binders, primary screen, biochemical, small-molecule microarray, 635 nm fluorescence (AID 1126).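 Also: printed compound slides probed with Chrdl2 protein at 4 µg/mL for 1 h at 4 C; score merges 667 nm emission intensity with signal to noise over three replicate slides.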 The settings on record: small-molecule microarray binding, fluorescence 635 nm; higher = more signal.
The target in test [18] is Concanavalin-A (Canavalia ensiformis) (UniProt P02866). As to the kind of experiment: ConA small-molecule binders, primary screen, artefact control for SMM control protein annotation, biochemical, small-molecule microarray, Alexa647 label, 635 nm (AID 1127).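 Also: z combines 667 nm emission intensity with signal-to-noise across three replicate slides.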 The settings on record: ConA-A647 binding fluorescence, higher = more signal.

Experimental findings from PubChem BioAssay are described below.

Activity calls are given as the source filed them.

Chain of Torsin-1A-interacting protein 1 (Homo sapiens) (Q5JTV8 whole entry, looked up): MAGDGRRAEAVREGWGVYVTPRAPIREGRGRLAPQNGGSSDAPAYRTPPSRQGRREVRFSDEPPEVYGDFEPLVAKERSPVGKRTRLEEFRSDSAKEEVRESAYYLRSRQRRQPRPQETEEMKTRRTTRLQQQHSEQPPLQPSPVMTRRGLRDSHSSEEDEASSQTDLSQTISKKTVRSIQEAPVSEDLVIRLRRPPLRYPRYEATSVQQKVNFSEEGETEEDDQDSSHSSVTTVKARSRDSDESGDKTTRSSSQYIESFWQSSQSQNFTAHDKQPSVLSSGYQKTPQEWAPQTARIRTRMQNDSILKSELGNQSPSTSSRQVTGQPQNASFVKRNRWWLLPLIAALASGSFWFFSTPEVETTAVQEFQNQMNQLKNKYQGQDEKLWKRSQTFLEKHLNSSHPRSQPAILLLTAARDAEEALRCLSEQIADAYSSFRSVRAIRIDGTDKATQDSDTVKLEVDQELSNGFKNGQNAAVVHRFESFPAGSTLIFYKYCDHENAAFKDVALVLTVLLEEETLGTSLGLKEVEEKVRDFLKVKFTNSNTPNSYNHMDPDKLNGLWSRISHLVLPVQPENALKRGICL
Chain of Albumin (Bos taurus) (P02769 whole entry, looked up): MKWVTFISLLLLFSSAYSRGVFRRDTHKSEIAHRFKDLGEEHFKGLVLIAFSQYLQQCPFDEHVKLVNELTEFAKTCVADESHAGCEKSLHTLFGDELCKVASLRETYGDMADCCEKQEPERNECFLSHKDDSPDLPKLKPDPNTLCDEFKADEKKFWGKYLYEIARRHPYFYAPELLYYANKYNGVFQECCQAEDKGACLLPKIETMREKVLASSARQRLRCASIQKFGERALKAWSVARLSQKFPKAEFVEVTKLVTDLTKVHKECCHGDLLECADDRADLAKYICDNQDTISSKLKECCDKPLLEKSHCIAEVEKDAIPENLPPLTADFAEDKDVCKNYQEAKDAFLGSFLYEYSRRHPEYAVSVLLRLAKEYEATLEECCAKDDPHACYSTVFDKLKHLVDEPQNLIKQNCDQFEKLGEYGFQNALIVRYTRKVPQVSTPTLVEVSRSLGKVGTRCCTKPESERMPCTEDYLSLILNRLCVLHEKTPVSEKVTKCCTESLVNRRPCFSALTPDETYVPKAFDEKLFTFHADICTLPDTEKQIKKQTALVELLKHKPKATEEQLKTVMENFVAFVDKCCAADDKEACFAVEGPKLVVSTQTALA
Chain of Concanavalin-A (Canavalia ensiformis) (P02866 whole entry, looked up): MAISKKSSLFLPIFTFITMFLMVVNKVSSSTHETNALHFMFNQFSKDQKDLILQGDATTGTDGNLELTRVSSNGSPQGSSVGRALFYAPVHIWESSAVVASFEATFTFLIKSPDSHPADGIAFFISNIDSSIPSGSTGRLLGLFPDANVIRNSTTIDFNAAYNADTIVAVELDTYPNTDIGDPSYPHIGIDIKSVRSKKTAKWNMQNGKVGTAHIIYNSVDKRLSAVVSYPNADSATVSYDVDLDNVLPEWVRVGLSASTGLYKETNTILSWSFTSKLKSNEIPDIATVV
Chain of Alpha-bungarotoxin (Bungarus multicinctus) (P60615 whole entry, looked up): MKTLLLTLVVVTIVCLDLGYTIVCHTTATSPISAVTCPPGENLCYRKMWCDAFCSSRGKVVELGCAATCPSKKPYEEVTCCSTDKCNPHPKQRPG
Chain of Left-right determination factor 2 (Homo sapiens) (O00292 whole entry, looked up): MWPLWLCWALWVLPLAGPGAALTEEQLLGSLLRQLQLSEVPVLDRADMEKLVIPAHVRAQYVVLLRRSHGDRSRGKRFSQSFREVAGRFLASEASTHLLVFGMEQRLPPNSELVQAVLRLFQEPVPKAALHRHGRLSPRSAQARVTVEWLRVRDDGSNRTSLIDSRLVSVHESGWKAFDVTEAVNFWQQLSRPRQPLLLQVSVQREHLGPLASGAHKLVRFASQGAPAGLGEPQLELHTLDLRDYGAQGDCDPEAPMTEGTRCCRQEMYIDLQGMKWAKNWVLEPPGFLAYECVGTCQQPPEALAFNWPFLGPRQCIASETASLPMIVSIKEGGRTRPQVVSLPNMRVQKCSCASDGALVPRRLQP

Take `COc1ccc([Si](C)(C)[C@H]2[C@H](CC(=O)N3CCC[C@H]3CO)O[C@@]3(C(=O)N(Cc4ccc(N5C(=O)c6cccc7cccc5c67)cc4)c4ccccc43)[C@@H]2C)cc1`: the composite z-score in [1] was 1.14; in test [3], 0.758; in test [4], 0.325; in test [5], -0.544; in test [6], -0.0944; in test [7] it was 0.151. The composite z-score in test [8] was 0.473; in [9], 0.585; in test [10] it was 2.05; with Albumin (Bos taurus) it was 0.121; in [12], 0.171; in [13], -0.146. Also, the composite z-score came out at 0.409 in [14]; 1.23 in test [15]; 0.206 in test [16]; 1.29 with Sam68 (KHDRBS1); 0.634 in [17]; 1.13 in [18]. In addition, the z-score in test [2] was -1.96. Also, in test [11], the composite Z-score is 0.829 (inactive).

For `O=C1c2ccccc2[C@](Cc2ccccc2I)(C(=O)NC2CC2)[C@H](c2ccc(CO)cc2)N1Cc1ccccc1Cl`, the composite z-score was 1.06 in test [1]; -0.112 in test [3]; 0.638 in test [4]; 0.61 in [5]; -0.0701 in test [6]; 0.755 in [7]. The composite z-score in [8] was found to be 0.139; in test [9], 0.747; in test [10], 0.09; with Albumin (Bos taurus), 0.0646; in test [12] it was 0.265; in [13], 0.0563. Besides, the composite z-score in test [14] came out at 0.574; in [15] it was 1.93; in test [16], 0.696; with Sam68 (KHDRBS1), 1.31; in test [17], 0.0424; in [18] it was 0.997. In test [2], the z-score is -1.4. Moreover, the composite Z-score in test [11] was -0.057 (inactive).

For the compound `COc1ccc([Si](C)(C)[C@@H]2[C@@H](CCO)O[C@]3(C(=O)N(Cc4cccc(N5C(=O)COc6ccccc65)c4)c4ccccc43)[C@H]2C)cc1`, the composite z-score in test [1] was 0.467; in [3], -0.382; in [4] it was 1.06; in [5], 0.728; in test [6], -0.063; in test [7] it was 0.0048. The composite z-score was -0.167 in test [8]; -0.028 in test [9]; 0.748 in [10]; 0.663 with Albumin (Bos taurus); -0.126 in test [12]; -0.0576 in [13]. Besides, the composite z-score was 0.163 in test [14]; 1.35 in [15]; 0.0386 in [16]; 0.19 with Sam68 (KHDRBS1); -0.117 in [17]; 1.03 in test [18]. Further, in test [2], the z-score was -4.83. The composite Z-score in test [11] was 0.215 (inactive).

As to `C=CCC(OC(C)=O)[C@@H]1[C@@H](N(Cc2cccc3ccccc23)C(=O)c2ccc(C)cc2)c2cc(OCCCO)ccc2N1C(=O)c1ccc2ccccc2c1` (stereo not given in full), the composite z-score in test [1] was -0.44; in test [3] it was 0.346; in [4], -0.0236; in test [5], -0.0542; in test [6], 0.0229; in test [7], -0.0793. In addition, the composite z-score in [8] is -0.329; in test [9], 0.139; in test [10], 0.132; in the test with Albumin (Bos taurus), -0.0007; in test [12] it was 0.0311; in test [13] it was -0.0924. For the same compound, the composite z-score in [14] was 0.0697; in test [15], 0.583; in [16], -0.27; in the test on Sam68 (KHDRBS1), -0.044; in test [17], 0.224; in test [18], -0.525. For the same compound, the z-score in test [2] is -0.945. In addition, the composite Z-score in test [11] was 0.0941 (inactive).

Turning to `COCCOC(=O)N1C(=O)[C@@]2(c3cc(C#Cc4ccc(OC)cc4)ccc31)[C@H](C(=O)N1CCc3cc(OC)c(OC)cc3C1)[C@H]1C(=O)O[C@H](c3ccccc3)[C@H](c3ccccc3)N1[C@@H]2c1ccc(OCCO)cc1`, the composite z-score is 0.577 in test [1]; 0.516 in [3]; 1.24 in [4]; 0.897 in test [5]; -0.0482 in [6]; -0.138 in test [7]. Moreover, the composite z-score in test [8] was 0.0637; in test [9], 0.247; in [10], 1.41; with Albumin (Bos taurus) it was -0.121; in test [12], 0.0271; in test [13], -0.149. In addition, the composite z-score was 0.22 in test [14]; -0.0346 in [15]; 0.0459 in test [16]; 1.23 in the test on Sam68 (KHDRBS1); 0.598 in test [17]; 1.09 in [18]. In test [2], the z-score was -0.195. The composite Z-score in test [11] was -0.527 (inactive).

Regarding `COCC(=C=CC[C@@H](O)c1ccccc1OCCO)C[C@@H](O)COCc1ccccc1`, the composite z-score in test [1] is -0.0562; in test [3], -0.522; in [4], 1.16; in [5], 0.0936; in test [6], 0.0158; in [7], 0.536. Further, the composite z-score in [8] is 0.998; in test [9], 2.56; in test [10] it was -0.18; with Albumin (Bos taurus) it was 0.521; in [12], 0.779; in [13], 0.365. In addition, the composite z-score in test [14] was 0.73; in [15] it was 2.22; in test [16], 1.04; in the test with Sam68 (KHDRBS1) it was 1.04; in [17], -0.463; in test [18], 0.244. Besides, in [2], the z-score is -0.868. For the same compound, in [11], the composite Z-score was 0.418 (inactive).
